High-throughput results from PubChem.
This excerpt belongs to a sample that is enriched for hits.
GC-A act: GC-A (human) enzyme activation | activation, % at 10 µM | 370,000 tested, 0.14% active | P16066 | HEK293 GC-A cells, cGMP TR-FRET, EC30 ANP; 0% at EC30 ANP, 100% saturating ANP; in the data active means activation above about 40%
ALR inh: inhibitors of human sulfhydryl oxidase ALR; P55789; purified ALR, DTT oxidation, H2O2 HRP-luminol luminescence; inhibition, % (concentration not given with the values); 290,000 tested, 3.8% active; AID 485317;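 active means mean replicate inhibition above about 79%, with every replicate also reaching it, limit read from the data; inconclusive means only one of the two criteria met; inactive means mean below limit and not every replicate reaching it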
Target sequence (P55789 whole entry, looked up): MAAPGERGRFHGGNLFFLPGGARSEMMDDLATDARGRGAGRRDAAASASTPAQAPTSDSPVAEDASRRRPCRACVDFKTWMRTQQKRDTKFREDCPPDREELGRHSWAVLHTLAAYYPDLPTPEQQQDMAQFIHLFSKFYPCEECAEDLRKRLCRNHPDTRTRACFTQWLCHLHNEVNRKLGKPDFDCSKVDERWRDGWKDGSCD
NPR2 activator: GC-B (human) receptor activation; HEK293-GC-B cells, CNP EC30, cGMP TR-FRET; 0% at EC30 CNP, 100% saturating CNP; activation, % at 10 µM; 370,000 tested, 0.11% active;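 active means activation at 10 µM reaching about 35% in either raw or pattern-adjusted values, limit read from the data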
HDAC3 inh: inhibitors of human histone deacetylase 3. 320,000 tested, 0.15% active. recombinant HDAC3, fluorogenic peptide/trypsin coupled, fluorescence. O15379. inhibition, % at 8.3 µM; in the data active means inhibition above about 26%, passing the limit was not always enough; inconclusive means no clear call, values can overlap the other calls
Numbers stand for hits; n = inactive; u = inconclusive; x = no result shown.

SMILES | GC-A act | ALR inh | NPR2 activator | HDAC3 inh
C=CCSc1nnc2c(n1)OC=Nc1ccccc1-2 | n | n | n | n
COc1ccccc1NCC(O)Cn1c2ccccc2c2ccccc21 (stereo not given) | n | 87.3 | n | n
Cc1ccc(-c2nc(-c3cccnc3)sc2CC(=O)O)cc1 | n | 99 | n | n
Oc1ccc2cc(Br)ccc2c1CN1CCCC1 | n | 76 | n | n
O=C(NCCN1CCN(c2ccccc2)CC1)Nc1ccc(Cl)cc1 | n | n | n | n
Cc1cc(O)ccc1Nc1nc(-c2sc(N)nc2C)cs1 | n | 85 | n | n
COc1cc(/C=C2/SC(=S)N(CC(=O)O)C2=O)ccc1OC(=O)c1ccco1 | n | 98 | n | n
O=C(O)CN1C(=O)/C(=C\c2cc(Br)ccc2OCc2ccc(F)cc2)SC1=S | n | n | n | n
COc1cc(Nc2c3ccccc3nc3ccccc23)cc(OC)c1OC | n | 94 | n | n
Cc1noc(NS(=O)(=O)c2ccc(NC(=O)c3ccc(N(C)C)cc3)cc2)c1C | n | n | n | n
COc1ccc(NC(=O)C(c2cccc3ccccc23)n2c(=O)c(-c3ccco3)nc3ccccc32)cc1 (stereo not given) | n | x | n | x
CCC(C)Nc1nc2c(c(=O)[nH]c(=O)n2C)n1CCOc1ccccc1 (stereo not given) | n | 98.3 | n | x
O=C(NC(=S)NCCC1=CCCCC1)c1cncc(Br)c1 | n | n | n | n
COc1ccccc1-c1csc(NC(=O)c2ccc(N3C(=O)CCC3=O)cc2)n1 | n | n | n | n
COc1ccc(N2CCN(C(CNC(=O)C3CCCCC3)c3cccnc3)CC2)cc1 (stereo not given) | n | u | n | n
CN(C)c1ccc(NC(=O)COC(=O)CNC(=O)c2cccs2)cc1 | n | 96 | n | n
O=S(=O)(Nc1ccccc1O)c1ccc(Cl)nc1 | n | 99 | n | n
C#CCNC(=O)CSCc1nc(-c2ccc(OCC)cc2)oc1C | n | x | n | x
Cc1cc(C)cc(OCC(=O)N(Cc2ccccc2)C2CCS(=O)(=O)C2)c1 (stereo not given) | n | n | n | n
CCOC(=O)N1CCN(C(=O)CS(=O)Cc2nc(-c3cccc(C)c3)oc2C)CC1 (stereo not given) | n | 99 | n | n
COc1ccc(CNC(=O)COC(=O)/C=C/c2cccc(Cl)c2)cc1 | n | n | n | n
COc1ccc(/C=N/NC(=O)CC(=O)NCCc2ccccc2)cc1OC | n | n | n | n
CN(C)c1ccc(NC(=O)C2C3C=CC(C3)C2C(=O)O)cc1 (stereo not given) | n | 99 | n | n
COc1ccc(N2CCN(C(=O)c3c(Cl)cnn3C)CC2)cc1 | n | 98.8 | n | n
O=c1[nH]c2ccccc2c(O)c1O | n | x | n | n
SMILES | GC-A act | ALR inh | NPR2 activator | HDAC3 inh
CCc1ccc(NC(=O)CSc2nc(=O)n(CCCN3CCOCC3)c3c2CCC3)cc1 | n | 97.7 | n | n
Nc1cc(=O)[nH]c(SCc2csc(-c3ccccc3)n2)n1 | n | 99 | n | n
COC(=O)C1=NNC2(c3ccc(Cl)cc3)C(=O)N(c3ccc(Cl)cc3)C(=O)C12 (stereo not given) | n | x | n | n
CCn1c(-c2ccc(N)cc2)nc2ccccc21 | n | 91.7 | n | n
Cc1cc(C)c(NC(=O)CNC(=O)COC(=O)CN2C(=O)NC3(CCCC3)C2=O)c(C)c1 | n | n | n | n
COC(=O)c1sc(-c2ccc(Cl)cc2)cc1NC(=O)c1ccccc1C(=O)O | n | 97 | n | n
Cc1cccc(C)c1OCC(O)CN (stereo not given) | n | n | n | n
Oc1ccc(Cc2ccccc2Cl)c(O)c1 | n | x | n | x
CCOC(=O)C1CCN(S(=O)(=O)c2cccc(-c3cn4cccnc4n3)c2)CC1 | n | 98.0 | n | n
Cc1ccc(CSCC(=O)Nc2ccc(N3CCOCC3)cc2N2CCOCC2)cc1 | n | 98 | n | n
COC(=O)[C@]12C[C@H](CC(=O)NCCCCc3ccccc3)C(=O)N(Cc3ccccc3)C1=C[C@H](C(C)C)O[C@@H]2C1CC1 | n | x | n | x
COc1cc(C(=O)Nc2ccc(N(C)C)cc2)c([N+](=O)[O-])cc1OC | n | 89 | n | n
O=C(NC(=S)NNC(=O)c1ccccc1O)c1cccc([N+](=O)[O-])c1 | n | x | n | n
O=C(CSc1nc2cc(Cl)ccc2o1)N1CCOCC1 | n | n | n | n
Oc1ccc(NC(=S)Nc2ccccc2)cc1 | n | 99 | n | n
C/C(=N/NS(=O)(=O)c1ccc(Br)cc1)c1cccc(NC(=O)C2CC2)c1 | n | x | n | x
CSc1ccc(S(=O)(=O)NC2CC3CCC2C3)cc1 (stereo not given) | n | n | n | n
Cc1ccc(S(=O)(=O)NNC(=O)C(=O)NNc2ccccn2)cc1 | n | 95 | n | n
O=C(NC1CCCCC1)c1cc(S(=O)(=O)N2CCCC2)ccc1Cl | n | x | n | n
O=C(COC(=O)C1CCCCC1)Nc1ccc(S(=O)(=O)N2CCOCC2)cc1 | n | n | n | n
COc1ccc(CCNC(=O)CSc2ccccc2)cc1OC | n | x | n | n
O=C(COC(=O)c1cc([N+](=O)[O-])ccc1NCCO)Nc1cccnc1Cl | 55.9 | n | 57.1 | n
COC(=O)C1=CN(c2ccc(C(C)(C)C)cc2)C(N)=C(C#N)C1c1ccc(OC)cc1 (stereo not given) | n | x | n | x
CCOc1ccc(CCNC(=O)CS(=O)Cc2nc(-c3ccc(OC)c(OC)c3)oc2C)cc1OCC (stereo not given) | n | 99 | n | n
Cc1ccc(SCCN2CCN(C)CC2)cc1 | n | n | n | n
SMILES | GC-A act | ALR inh | NPR2 activator | HDAC3 inh
COc1ccc(N(C)S(=O)(=O)c2cccc(C(=O)N(C)Cc3ccc(C)o3)c2)cc1 | n | n | n | n
O=C(NCc1ccco1)c1ccccc1Nc1ccc(F)cc1 | n | 99 | n | n
CC(=O)c1ccc(-c2ccc(C(=O)NC3CCCCCC3)o2)cc1 | n | 98.3 | n | n
Cc1cc2ncn(C(=O)c3ccc(F)cc3)c2cc1C | n | 98 | n | n
CN(C)C=Nc1ccc(Cn2cnc3nc4ccc(Cl)cc4cc3c2=O)cc1 | n | x | n | x
O=C(CSc1nc2ccccc2c(=O)[nH]1)c1ccc(O)cc1O | n | x | n | x
CCCS(=O)(=O)Nc1ccc2cn[nH]c2c1 | n | n | n | n
O=S(=O)(/N=S1/CC=CCN1S(=O)(=O)c1ccccc1)c1ccccc1 (stereo not given) | x | 99 | x | n
Cc1csc(NC(=O)CSc2nc3ccccc3s2)n1 | n | 97.5 | n | n
CCCCCn1c(NC2CCCCC2)nc2c1c(=O)[nH]c(=O)n2C | 47.6 | n | n | n
Fc1ccc(-c2nc3ccc(Cl)cn3c2Cc2cccc(F)c2)cc1 | n | x | n | x
O=C(CSc1ccc2c(c1)OCCO2)NCc1ccco1 | n | 97.8 | n | n
Cc1cc(C(=O)Nc2ccc(S(=O)(=O)Nc3onc(C)c3C)cc2)c(C)o1 | n | 84 | n | n
O=C(CCC(=O)N1CCN(c2cccc(Cl)c2)CC1)N1CCN(c2ccccc2)CC1 | n | 98.5 | n | n
CC[C@]1(c2ccc(C)cc2)C(=O)N(C(=O)OC(C)C)N1C(=O)OC(C)C | n | x | n | x
Cc1nc2c(C(=O)NCCC(C)C)c[nH]n2c(=O)c1Cl | n | 95 | n | n
